Measured values reported in PubChem BioAssay (EPA / NIEHS).
Several values for one entry are separate records, joined by “and”; a condition that tells them apart may be missing. Equal values may be shown once. Records with an inconclusive call do not appear. Some structures have more than one record in an assay (separate samples or runs), and their calls can disagree. Activity calls are given as the source filed them. Rule for the calls: active = hit-call score of the fitted dose curve at least 0.9, where 1 is the maximum; inconclusive = response in the unintended direction; inactive = score below 0.9.

Legend:
[1] = ATG_XTT_Cytotoxicity: Cytotoxicity Assessment in the Attagene TRANS-FACTORIAL HepG2 Assay (AID 2283584);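 for AC50: cells exposed to compound for 24 h before reading; active means loss of viability signal versus DMSO baseline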
Procedure, shortened: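 Cells: human HepG2, transiently transfected with MRTU reporter constructs. Exposure 24 h. Readout: XTT, cell number. Baseline/neg ctrl DMSO; loss-of-signal scored.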

[2] = TOX21_p53_BLA_p2_viability: Viability Assessment in the Tox21 HCT-116 p53 Agonism Beta-lactamase Assay, Phase 2 (AID 2283591);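 note: compound exposure lasted 16 h at 37 °C; actives lower the ATP signal meaning cytotoxicity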
Procedure, shortened: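 HCT-116 p53-bla cells (4000/well) rested 5 h at 37C, then received compounds in DMSO (217-fold dilution) for 16 h at 37C, 5% CO2. After the CCF4 read, CellTiter-Glo was added; ATP luminescence was read after 30 min at room temperature.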

[3] = TOX21_p53_BLA_p3_viability: Viability Assessment in the Tox21 HCT-116 p53 Agonism Beta-lactamase Assay, Phase 3 (AID 2283593);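 note: cells exposed to compound for 16 h before reading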
Procedure, shortened: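 HCT-116 cells (4000/well) rested 5 h at 37C, then got DMSO compounds by pin tool (217-fold dilution) for 16 h at 37C, 5% CO2. After the bla read, CellTiter-Glo was added and luminescence read at 30 min, room temperature.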

[4] = TOX21_p53_BLA_p4_viability: Viability Assessment in the Tox21 HCT-116 p53 Agonism Beta-lactamase Assay, Phase 4 (AID 2283597);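 note: hits lower the luminescence signal meaning cytotoxicity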
Procedure, shortened: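 Readout: ATP luminescence (CellTiter-Glo), measured 30 min after reagent addition at RT. The reagent followed a 2 h CCF4-AM incubation, and the cells had been exposed to compound for 16 h at 37C.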

[5] = molecular target: Cellular tumor antigen p53 (Homo sapiens) (UniProt P04637); assay: TOX21_p53_BLA_p2_ratio: Tox21 HCT-116 p53 Agonism Beta-lactamase Assay, Ratio, Phase 2 (AID 2283592)
Procedure, shortened: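 Plated HCT116 p53-bla cells (4000/well) received compound after 5 h, then 16 h at 37C/5% CO2. CCF4-AM added, 2 h RT. Ratio of 460 to 530 nm emission taken as the p53 reporter signal.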

[6] = molecular target: Cellular tumor antigen p53 (Homo sapiens) (UniProt P04637); assay: TOX21_p53_BLA_p3_ratio: Tox21 HCT-116 p53 Agonism Beta-lactamase Assay, Ratio, Phase 3 (AID 2283596)
Procedure, shortened: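 Cells were seeded at 4000/well, rested 5 h at 37C, then dosed with DMSO compound solutions (217-fold dilution) for 16 h. CCF4-AM substrate was loaded for 2 h at room temperature, and the 460/530 nm emission ratio was fitted for gain of signal versus DMSO.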

Sequence of Cellular tumor antigen p53 (Homo sapiens) (P04637 whole entry, looked up): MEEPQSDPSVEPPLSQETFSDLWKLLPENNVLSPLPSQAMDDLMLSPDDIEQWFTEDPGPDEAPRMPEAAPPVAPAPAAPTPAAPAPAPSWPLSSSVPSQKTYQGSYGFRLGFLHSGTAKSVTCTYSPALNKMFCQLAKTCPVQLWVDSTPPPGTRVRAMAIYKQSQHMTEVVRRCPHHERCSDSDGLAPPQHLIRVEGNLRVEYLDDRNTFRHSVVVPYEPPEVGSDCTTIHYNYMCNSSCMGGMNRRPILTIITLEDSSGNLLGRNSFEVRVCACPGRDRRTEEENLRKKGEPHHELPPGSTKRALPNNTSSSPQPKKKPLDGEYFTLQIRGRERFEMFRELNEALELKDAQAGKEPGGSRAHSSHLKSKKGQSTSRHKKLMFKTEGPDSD

Cc1cc(Cl)ccc1OC(C)C(=O)O (configuration not stated)
outcome [1]: inactive | outcome [2]: inactive | outcome [3]: inactive | outcome [4]: inactive

O=[N+]([O-])c1c2ccccc2cc2ccccc12
outcome [1]: inactive | outcome [2]: inactive | outcome [5]: inactive | outcome [3]: inactive | outcome [6]: inactive | outcome [4]: inactive

CC(=Cc1ccccc1)[N+](=O)[O-]
AC50 [1]: 23.6 µM (active) | outcome [2]: inactive | outcome [3]: inactive

Clc1cnc(Oc2ccc(Oc3ncc(Cl)cc3Cl)cc2)c(Cl)c1
outcome [1]: inactive | outcome [5]: inactive | outcome [3]: inactive

O=[N+]([O-])c1ccc(Nc2ccccc2)cc1
outcome [1]: inactive | AC50 [5]: 72.5 µM (active) | outcome [5]: inactive | AC50 [3]: 61 µM (active) | outcome [3]: inactive | AC50 [6]: 42.4 µM (active) and 90.9 µM (active) | AC50 [4]: 82.4 µM (active) | outcome [4]: inactive

N#CCCC(Br)(C#N)CBr (configuration not stated)
outcome [1]: inactive | outcome [2]: inactive | outcome [5]: inactive | outcome [3]: inactive | outcome [4]: inactive

O=C1C[C@@H]2OCC=C3CN4CC[C@]56c7ccccc7N1[C@H]5[C@H]2[C@H]3C[C@H]46
outcome [1]: inactive | outcome [2]: inactive | outcome [5]: inactive | outcome [3]: inactive | outcome [6]: inactive | outcome [4]: inactive

CC1(C)[C@H](/C=C2\CCSC2=O)[C@@H]1C(=O)OCc1coc(Cc2ccccc2)c1
outcome [1]: inactive | outcome [2]: inactive | outcome [5]: inactive | outcome [3]: inactive | outcome [4]: inactive

OCC(c1ccc(Cl)cc1)c1ccc(Cl)cc1
outcome [1]: inactive | AC50 [2]: 69.5 µM (active) | AC50 [5]: 80.1 µM (active) | outcome [3]: inactive | outcome [6]: inactive | AC50 [4]: 71.1 µM (active)

CN(N=O)C(N)=O
outcome [1]: inactive | outcome [5]: inactive | outcome [3]: inactive

O=S(=O)(c1ccc(Cl)cc1)c1cc(Cl)c(Cl)cc1Cl
outcome [1]: inactive | outcome [5]: inactive | outcome [3]: inactive

Clc1ccc(C(Cl)(Cl)Cl)cn1
outcome [1]: inactive | outcome [2]: inactive | outcome [3]: inactive | outcome [4]: inactive

CNC(=O)O/N=C/C(C)(C)S(C)(=O)=O
outcome [1]: inactive | outcome [2]: inactive | outcome [5]: inactive | outcome [4]: inactive

CCCCN(CCCCO)N=O
outcome [1]: inactive | outcome [2]: inactive | outcome [3]: inactive

[F][Sn]([c]1ccccc1)([c]1ccccc1)[c]1ccccc1
AC50 [1]: 1.35 µM (active) | AC50 [2]: 1.6 µM (active) | AC50 [5]: 10.1 µM (active) | AC50 [3]: 13.3 µM (active) | AC50 [6]: 13.5 µM (active) | AC50 [4]: 3.96 µM (active)

CCC[CH2][Sn]([CH2]CCC)([CH2]CCC)[CH2]CCC
AC50 [1]: 33.9 µM (active) | AC50 [2]: 30.1 µM (active) | outcome [5]: inactive | AC50 [3]: 20.2 µM (active) | AC50 [6]: 29.6 µM (active) | AC50 [4]: 42.2 µM (active)

N#Cc1ccncc1
outcome [1]: inactive | outcome [2]: inactive | outcome [5]: inactive | outcome [6]: inactive

CN(C)[C@@H]1C(=O)C(C(N)=O)=C(O)[C@@]2(O)C(=O)C3=C(O)c4c(O)ccc(Cl)c4[C@@](C)(O)[C@H]3C[C@@H]12
outcome [1]: inactive | outcome [2]: inactive | outcome [4]: inactive

Cc1cccc(C)c1NC(=O)CN1CCCC1=O
outcome [1]: inactive | outcome [2]: inactive | outcome [5]: inactive | outcome [3]: inactive | outcome [4]: inactive

CC(C)(C)c1cc([N+](=O)[O-])cc(C(C)(C)C)c1O
outcome [1]: inactive | AC50 [2]: 46.1 µM (active) | AC50 [5]: 3.81 µM (active) | outcome [3]: inactive | AC50 [4]: 46.1 µM (active)
